This is part of a sample that, as a whole, favours compounds with a hit. Of some 83,000 tested, about 20% had one in any assay.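 For each line, cells grew in 96-well plates with the test compound present at a single concentration for 48 hours.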 Values without a mark were called inactive. The source made the active and inactive calls.

The experiment relates to HCT-116 colon. The experiment is described as follows: NCI-60 one-dose screen, 48 h (100 = growth as untreated, 0 = no growth, -100 = all killed). Conditions: 10 µM unless noted. How it is done:
Growth inhibition of the HCT-116 human tumor cell line is measured as a screen for anti-cancer activity. Cells are grown in 96 well plates and exposed to the test compound for 48 hours. Compounds are tested at a single concentration, which is 10^-5 M for most compounds. The reported endpoint is percent growth (GI% or GIPRCNT), where numbers from 0 - 100% represent growth inhibition, and numbers from -100% - 0 represent cell death. For example, a value of 40 represents 60% growth inhibition. A value of 0 means no net growth occurred over the course of the experiment. A value of -40 indicates 40% of cells at the beginning of the experiment died by the end of the experiment. A value of -100 means all cells are dead at the end of the experiment.
NCI-60 Human Tumor Cell Lines Screen was performed using the standard one-dose NCI protocol, which is described in more detail at https://dtp.cancer.gov/discovery_development/nci-60/default.htm.
Compounds with GIPRCNT values below 10 were considered active. Activity score was based on GIPRCNT using the following formula: […]
Score is 0 for GIPRCNT values of 100 or above, 50 for GIPRCNT values of 0, and 100 for GIPRCNT values of -100.
In the case of `Cc1cc(O)cc2c1[C@H]1CC[C@]3(C)[C@@H](O)CC[C@H]3[C@@H]1C=C2`, the growth is 86.6%.
Take `O=C(CCc1nnc2sc(/C=C\c3ccccc3)nn12)c1nc2ccccc2[nH]1`: the growth is 59.7%.
On to `CCCCCCCC/C=C\CCCCCCCCOc1cccc(CC(=O)NCC[N+]2(C)CCOCC2)c1`, for which the growth is 78.5%.
With `COc1ccc(C(=O)C2=CC(=O)C(=O)C2)cc1OC` the figure was 103%; with `O=C(CCCCCCC(=O)Nc1ccc2c(c1)/C(=C/c1ccc[nH]1)C(=O)N2)NO`, -36.8% (active).
With `COc1ccc(/C=C2\CN(Cc3cn(CCCNc4ccnc5cc(Cl)ccc45)nn3)C/C(=C\c3ccc(OC)cc3)C2=O)cc1` the figure was 44.5%.
`COc1cccc(-c2ccc3c(c2)C2CCN(Cc4ccccc4)C3C2)c1` (stereo not given): the growth was 58.4%.
Regarding `COc1cccc(C2CC(=O)Nc3cc4c(cc32)OCO4)c1OC` (stereo not given), the growth was 93.6%.
As for `c1ccc(-c2n(Cc3ccc4ccccc4n3)c3ccccc3[n+]2Cc2ccc3ccccc3n2)cc1`, the figure is 5.91% (active).
Regarding `CCCCCCCCCCCCCCNc1nc(CO)ncc1-c1ccc(C(F)(F)F)cc1`, the growth is 94.1%.
Consider `Oc1ccccc1/C=N/Nc1nc2ccccc2s1`, for which the growth is 41.2%.
As for `Cc1nn2c(-c3nc4ccc(Cl)cc4[nH]3)c(-c3ccc(F)cc3)nc2s1`, the figure is 86.3%.
As for `CNc1ccc(Br)cc1-c1n[nH]c(=O)[nH]c1=O`, the figure is 98.2%.
Turning to `O=C(NC1CC1)c1cc2n(n1)CC(c1ccccc1)N2` (stereo not given), the growth is 102%.
With `Cc1nc2cc(Nc3nc(Cl)nc(Nc4ccc(F)cc4)n3)ccc2n1Cc1ccccc1` the figure was 3.88% (active); with `COc1cc2nc(N3CCC[C@H](NC4=CC(=O)c5ccccc5C4=O)C3)nc(N)c2cc1OC`, -85.3% (active).
As for `O=C(Nc1nc2ccccc2[nH]1)C(=O)Nc1nc2ccccc2[nH]1`, the figure is 103%; as for `ONc1nc(NO)c2[nH]cnc2n1`, 46.8%.
As for `CC[Si](CC)(CC)OC1[C@@H](O[Si](CC)(CC)CC)[C@@H](CNC(=O)NC)O[C@H]1n1cnc2c(NC(=O)Nc3ccccc3)ncnc21` (stereo not given in full), the figure is 51.9%; as for `O=C(NCc1ccc(F)cc1)C1CN(c2ccc(Cl)cc2)N(c2ccc(Cl)cc2)C1=O` (stereo not given), 48.8%.
For the compound `Cc1ccc(C(=O)Nc2ccccc2N)cc1`, the growth was 62.9%.
For the compound `FCOC(C(F)(F)F)C(F)(F)F`, the growth is 103%.
Consider `CCCCC(O)Cn1ncc(C(=O)OCC)c1NC(=O)NCc1ccccc1C(F)(F)F` (stereo not given), for which the growth was 89.6%.
`Clc1ccc(Nc2ccnc(N3CCN(c4ccnc5cc(Cl)ccc45)CC3)n2)cc1`: the growth was 13.5%.
As for `CC(=O)c1cc(C)c(OC(=O)c2ccccc2)c(C)c1`, the figure is 93.7%; as for `CCN(CC)c1ccc(/C=C(\C#N)c2cc3ccccc3[nH]2)cc1`, 31.5%.
As for `COc1cc(-c2nc(SC(C)C)nc(Nc3ccccc3C)c2C#N)cc(OC)c1OC`, the figure is 114%.
Turning to `COc1ccc(/C=C(\C#N)c2ccc(OC)cc2)cc1`, the growth is 55.4%.
With `FC(F)(F)Oc1ccc2c(c1)C[C@H]1C[C@@H](c3ccoc3)N2O1` the figure was 107%.
With `Cc1nc(-c2ccccc2)cc2c(O)c(C(=O)N/N=C/Cc3ccccc3)[nH]c(=O)c12` the figure was 101%.
With `CC(=O)OC[C@]1(C)C=C2C(=O)[C@](C)(O)C3(CC3)C(C)=C2[C@H]1OC(C)=O` the figure was 62.3%.
Regarding `CCCCC(CCCC)(S(=O)(=O)CC)S(=O)(=O)CC`, the growth is 98.9%.
Take `Clc1ccc2c(N3CCN(c4ccnc(NC5CCCCC5)n4)CC3)ccnc2c1`: the growth is 4.29% (active).
With `CCCCCCCCCCCCCCCC[N+]1(C)CCOCC1` the figure was 18.2%; with `COc1ccc(-c2c3c(N)c4c(nc3nc3c2c(C)nn3-c2ccccc2)CCCCC4)cc1`, 27.9%; with `COC(=O)/C=C1/CCC2C3CCC4=CC(=O)C(Br)CC4(C)C3C(=O)CC12C` (stereo not given), 47.9%.
As for `COc1c(O)c2c3c(c1OC)-c1ccccc1CC3N(S(=O)(=O)c1ccc(C)cc1)CC2` (stereo not given), the figure is 38.6%; as for `CCOC(=O)c1c(Cl)c2c(n1Cc1ccc(OC)cc1)-c1oncc1CCC2`, 62.3%.
As for `CN(C)c1ccc(/C=C(\C#N)c2cc3ccccc3n2C)cc1`, the figure is 10.6%; as for `Cc1nc2cc(Nc3nc(N4CCOCC4)nc(N4CCN(C)CC4)n3)ccc2n1Cc1ccccc1`, 98.2%.

(Values after PubChem BioAssay (NCI).)
